Hits are enriched below; roughly 27% of the tested compounds scored in any of these assays.
CYP2C19 act: increases human CYP2C19 enzyme activity; 96,000 tested, under 10 active; AID 1025; recombinant CYP2C19, luciferin-H EGE luminescence; stronger effect = higher value; 0 = fully inhibited enzyme, 1 = untreated enzyme; activation factor at 5 µM;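 active means activation factor of at least 2 at 5 µM in the primary screen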;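 further: 0 = wells with 2.5 mM tranylcypromine and 1 = vehicle-only wells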
PTK2B oligo ant: Pyk2 (human) oligomerization antagonism; Q14289; Q293 cells, Pyk2 FERM NanoBiT luminescence; stronger effect = lower value; z-score (the deposit names both 25 µM and 10 µM); 99,000 tested, 0.83% active; AID 1347419;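 active means Z-score of -3 or lower, scaled per plate to the spread of control and sample wells; inactive means z-score above -3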;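 further: negative z-score means lost luminescence so less FERM oligomerization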
CYP2C9 inhib: blocks human cytochrome P450 2C9. P11712. CYP2C9 Supersomes, luciferin-H conversion, luminescence. inhibition, % at 5 µM. 96,000 tested, 20% active. AID 777;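 active means blocking of liver enzyme CYP2C9 beyond about 50% at 5 µM, limit read from the data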
Target sequence (P11712 whole entry, looked up): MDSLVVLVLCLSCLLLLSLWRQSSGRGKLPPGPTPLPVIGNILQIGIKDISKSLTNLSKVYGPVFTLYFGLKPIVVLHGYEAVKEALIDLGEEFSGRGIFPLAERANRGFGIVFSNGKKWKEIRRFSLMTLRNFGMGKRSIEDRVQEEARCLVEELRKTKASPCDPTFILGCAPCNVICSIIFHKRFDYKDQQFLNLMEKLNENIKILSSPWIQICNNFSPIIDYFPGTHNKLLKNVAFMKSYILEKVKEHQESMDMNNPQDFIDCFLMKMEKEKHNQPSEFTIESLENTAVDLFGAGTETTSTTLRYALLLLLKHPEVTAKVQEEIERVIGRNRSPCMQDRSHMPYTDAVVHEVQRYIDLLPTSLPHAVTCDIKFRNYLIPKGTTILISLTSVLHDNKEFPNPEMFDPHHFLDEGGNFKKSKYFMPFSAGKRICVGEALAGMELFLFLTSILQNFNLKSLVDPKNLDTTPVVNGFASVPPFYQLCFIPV
CYP2C19 inh: blocks human cytochrome P450 2C19; P33261; CYP2C19 Supersomes, luciferin-H EGE luminescence, 30 min; inhibition, % at 5 µM; 96,000 tested, 21% active; AID 778;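 active means CYP2C19 inhibition above a set limit at 5 µM in the primary screen, cut at about 50% in these data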;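 further: plate controls were negative control wells for no effect and 2.5 mM tranylcypromine positive control for full effect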
CYP2C9 act: increases human cytochrome P450 2C9 activity; recombinant CYP2C9, luciferin-H conversion, luminescence; stronger effect = higher value; factor 1 = untreated enzyme, 0 = blocked; P11712; activation factor at 5 µM; 96,000 tested, 1.4% active;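 active means activation factor of 2 or more for CYP2C9 at a 5 µM dose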;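 further: 0 = sulfaphenazole-blocked wells and 1 = vehicle-only wells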
Cav32 inh: blocks human Cav3.2 T-type calcium channel; B-score at 10 µM; 100,000 tested, 4% active; Cav3.2-expressing cells, Fluo-4 calcium fluorescence FDSS; stronger effect = lower value;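 active means single-dose well whose peak fluorescence ratio is a statistical outlier from its plate by either plate-standardised score or position-corrected B-score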
Active calls of the source: *; nt = no result shown.

SMILES | CYP2C19 act | PTK2B oligo ant | CYP2C9 inhib | CYP2C19 inh | CYP2C9 act | Cav32 inh
O=C(Nc1ccc(N2CCOCC2)cc1)c1cn2ccccc2n1 | 0.4 | 1.3 | 34 | 60* | 0.7 | nt
O=C(c1cc(S(=O)(=O)N2CCOCC2)c(Cl)cc1Cl)N1CCCCC1 | 0.8 | 0.51 | 0 | 20 | 1 | -0.14
CC(=O)Nc1ccc(-c2nc3c(C)cccc3[nH]2)cc1 | 0.8 | 0.69 | 8 | 15 | 0.9 | 2.1
COc1ccc(-n2c(COc3ccc(C)cc3)nnc2SCC(N)=O)cc1 | 0.8 | 0.04 | 7 | 16 | 0.9 | 1.3
CCc1ccc(NC(=O)CSc2nnc(-c3ccccn3)n2C)cc1 | 0.3 | 0.23 | 72* | 67* | 0.3 | 0.35
Cc1cc(Nc2ccccc2)nn1C(=O)c1ccc(Cl)cc1 | 1.1 | nt | 55* | -10 | 0.5 | nt
Cn1cccc1Cc1nnc(SCC(=O)NCc2ccco2)n1CCc1ccccc1 | 0.4 | -0.12 | 44 | 58* | 0.6 | 0.25
CC(=O)N(C)c1nc(-c2ccc(Cl)cc2)cs1 | 1.2 | 0.36 | -8 | -16 | 1.1 | 1.4
Cc1nc2nc(-c3cccnc3)[nH]n2c(=O)c1C | 0.7 | -0.64 | 31 | 27 | 0.7 | nt
CSc1ccc(Cl)c(C(=O)OCC(=O)NCc2ccco2)c1 | 0.1 | 2 | 43 | 93* | 0.6 | -0.61
Cc1cccc(NC(=S)NNC(=O)c2nn(C)cc2Cl)c1 | 0.4 | 0.43 | 18 | 61* | 0.8 | 0.74
CCN=C1SC(CC(=O)Nc2ccc(C(F)(F)F)cc2)C(=O)N1CC (configuration not stated) | 0.4 | -0.53 | 17 | 65* | 0.8 | -1.3
O=C1C=C(NCc2ccncc2)CC(c2ccccc2)C1 (configuration not stated) | 0 | 0.35 | 45 | 96* | 0.6 | -0.1
CCN(CC)C(C)C(=O)NCC1(c2ccccc2)CCOCC1 (configuration not stated) | nt | 1.2 | nt | nt | nt | 0.54
Cc1ccc2[nH]c(=O)c(C(c3nnnn3CCc3ccccc3)N3CCOCC3)cc2c1 (configuration not stated) | 1 | 0.19 | -1 | -2 | 1 | -1
CCN1CCN(c2ncnc3c2oc2nc(C(C)C)c4c(c23)CCC4)CC1 | 0.9 | nt | 12 | 10 | 0.9 | nt
OC1(c2ccccc2)C/C(=N\n2cnnc2)C=C1c1ccccc1 (configuration not stated) | 0 | -0.61 | 95* | 99* | 0 | -3
CCOC(=O)C(C)c1c(C)[nH]c(=S)[nH]c1=O (configuration not stated) | 1.1 | 0.33 | 1 | -7 | 1 | nt
CCOC(=O)c1cnn(-c2nc(-c3cccc(F)c3)cs2)c1C(F)(F)F | 0.8 | -0.77 | 72* | 24 | 0.3 | 1.6
CC(C(=O)NC1CCCC1)N(C(=O)CS(=O)CC(=O)Nc1ccc(F)cc1)c1ccc2c(c1)OCCO2 (configuration not stated) | 0.7 | -0.42 | 41 | 29 | 0.6 | 0.64
COc1cc(OC)cc(C(=O)Nc2cccc(C(C)=O)c2)c1 | 0.3 | 0.06 | 76* | 71* | 0.2 | 1.1
COc1ccccc1S(=O)Cc1ccc(C(=O)NCCc2ccc(Cl)cc2)o1 (configuration not stated) | 0.4 | nt | 65* | 62* | 0.4 | -0.81
CC1=CC(C)(C)N(C(=O)CSc2nnc(N)s2)c2cc(C)c(C)cc21 | 0.2 | -1.4 | 70* | 77* | 0.3 | -1.1
O=C(NCc1cccnc1)/C(=C\c1ccc(-c2ccc(Cl)c(Cl)c2)o1)S(=O)(=O)c1ccccc1 | nt | -2.1 | nt | nt | nt | nt
C=CCn1c(CNc2ccc(C)cc2)nnc1SCC(=O)N/N=C/c1ccc(O)cc1 | 0.9 | 0.78 | -2 | 14 | 1 | -0.4
SMILES | CYP2C19 act | PTK2B oligo ant | CYP2C9 inhib | CYP2C19 inh | CYP2C9 act | Cav32 inh
COc1ccc(C(C)=O)cc1CSc1nnc(Nc2c(C)cccc2C)s1 | nt | -0.93 | nt | nt | nt | nt
O=S(=O)(Nc1nc2ccccc2nc1N1CCN(c2ccccc2F)CC1)c1ccc(Cl)cc1 | 0.7 | -2.3 | 100* | 29 | 0 | -5.7*
Cc1ccccc1C(=O)N1CCCN(C(=O)c2ccccc2C)CC1 | 0.4 | -0.38 | 4 | 58* | 1 | 1.7
COc1cccc(NC(=O)Cn2cnc3sc(C)c(S(=O)(=O)N4CCCCC4)c3c2=O)c1 | 0.8 | -2.2 | 66* | 18 | 0.3 | -1.2
CC(=O)Nc1ccc(NC(=O)COC(=O)Cc2cccs2)cc1 | 0.9 | 0.07 | 10 | 11 | 0.9 | 0.42
COc1ccccc1C(=O)Nc1cc(Cl)ccc1O | 0.9 | -2.4 | 15 | 7 | 0.8 | -0.47
Cc1ccc(-c2nc3cnccn3c2Nc2ccc3c(c2)OCO3)o1 | 0 | nt | 82* | 97* | 0.2 | -0.6
c1ccc(CCNc2ccc3nncn3n2)cc1 | 0.4 | nt | -9 | 64* | 1.1 | 0.53
CC(=O)Cc1nsc(NC(=O)c2cccs2)n1 | 1.1 | 0.28 | -4 | -9 | 1 | 0.84
COc1cccc(-c2nc(CS(=O)CC(=O)NC3CCCC3)c(C)o2)c1 (configuration not stated) | 0.7 | nt | 57* | 30 | 0.4 | -1
CCN(CC)S(=O)(=O)c1cccc2nsnc12 | 1 | 1.2 | -21 | 1 | 1.2 | 0.68
CCC(=O)Nc1ccc(N2CCC(C)CC2)cc1 | nt | -0.38 | nt | nt | nt | -0.1
C=CCO/N=C(/C)c1c(O)c(CC)c(-c2ccccc2)n(-c2ccccc2)c1=O | nt | -1.2 | nt | nt | nt | -7.3*
CCOc1ccc(NC(=O)CN2CCN(S(=O)(=O)c3ccc(Cl)cc3)CC2)cc1 | 0.2 | 0.71 | -9 | 80* | 1.1 | -2.6
COc1ccc(NC(=O)c2cncc(Br)c2)c(S(=O)(=O)N2CCOCC2)c1 | 0.4 | -0.03 | 28 | 55* | 0.7 | 0.14
Cn1c2ccccc2c2cc(C(=O)N3CCOCC3)sc21 | 0.8 | 0.21 | -148 | 24 | 2.5* | 0.6
O=C(CCCN1C(=O)c2ccccc2C1=O)Nc1ccc(S(=O)(=O)N2CCCCC2)cc1 | 0.4 | -0.18 | 94* | 63* | 0.1 | -0.018
CCC(c1nnnn1C1CCCC1)N(Cc1cccs1)Cc1cc2cc(C)ccc2[nH]c1=O (configuration not stated) | 0.6 | 0.07 | -98 | 37 | 2* | -1.1
Cc1cccc2cc(CN(Cc3ccc(F)cc3)C(=O)N(C)C)c3nnnn3c12 | 0.7 | -2 | 39 | 30 | 0.6 | -6.1*
Cc1noc(C)c1C(=O)NCCCN1CCCC1=O | 1.1 | -0.48 | -16 | -13 | 1.2 | -0.69
CCCCOc1ccc(/C=c2\sc3ncnn3c2=O)cc1 | 1 | -0.98 | 10 | -2 | 0.9 | 0.24
COC(=O)c1ccc(/C=C/C(=O)c2ccc(OC)cc2)cc1 | 0.5 | -1.1 | 91* | 53* | 0.1 | 0.33
COc1ccc(-c2noc(CCC(=O)Nc3nc4ccccc4s3)n2)cc1 | 1 | nt | 68* | 2 | 0.3 | -0.017
O=C(NCC1COc2ccccc2O1)C1C2C=CC3(CN(Cc4ccccc4Cl)C(=O)C13)O2 (configuration not stated) | 0.9 | -0.08 | 10 | 10 | 0.9 | -8.7*
CCc1sc(C(=O)Nc2cccc(C(C)=O)c2)cc1C | nt | -0.51 | nt | nt | nt | nt
CCOC(=O)C1=C(C)NC2=C(C(=O)C(C(=O)OCC)C(c3ccc(OC)cc3)C2)C1c1ccccn1 (configuration not stated) | 0.7 | -0.97 | 29 | 29 | 0.7 | 0.82
Cc1ccc(CNC(=O)[C@H]2C[C@@H]2[C@H](NP(=O)(c2ccccc2)c2ccccc2)c2ccccc2)o1 | nt | nt | nt | nt | nt | -2
C=CCNC(=O)C1(c2ccccc2)CC1(Cl)Cl (configuration not stated) | nt | 0.92 | nt | nt | nt | nt
